Rin1 Abl inh – inhibitors of Rin1-Abl protein binding, primary screen, biochemical, TR-FRET; Tyrosine-protein kinase ABL1 (Homo sapiens) + Ras and Rab interactor 1 (Homo sapiens), …; inhibition, % at 7.35 µM; actives 0.4% (n = 360,000); in the data active means inhibition above about 5%, passing the limit was not always enough
NPR2 activator – human GC-B receptor activators, primary screen, HEK293 GC-B cells, cGMP TR-FRET, EC30 CNP; AID 1920062, 2024; actives 0.11% (n = 370,000); Atrial natriuretic peptide receptor 2 (Homo sapiens), P20594; 0% at EC30 CNP, 100% saturating CNP; activation, % at 10 µM;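 active means activation at 10 µM reaching about 35% in either raw or pattern-adjusted values, limit read from the data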
NPR1 activator – GC-A stimulated cGMP production enhancers – HEK293 GC-A cells, cGMP TR-FRET, EC30 ANP, primary screen; Atrial natriuretic peptide receptor 1 (Homo sapiens), P16066; 0% at EC30 ANP, 100% saturating ANP; activation, % at 10 µM; actives 0.14% (n = 370,000); AID 1671463, 2021; in the data active means activation above about 40%
Target sequence (P16066 whole entry, looked up): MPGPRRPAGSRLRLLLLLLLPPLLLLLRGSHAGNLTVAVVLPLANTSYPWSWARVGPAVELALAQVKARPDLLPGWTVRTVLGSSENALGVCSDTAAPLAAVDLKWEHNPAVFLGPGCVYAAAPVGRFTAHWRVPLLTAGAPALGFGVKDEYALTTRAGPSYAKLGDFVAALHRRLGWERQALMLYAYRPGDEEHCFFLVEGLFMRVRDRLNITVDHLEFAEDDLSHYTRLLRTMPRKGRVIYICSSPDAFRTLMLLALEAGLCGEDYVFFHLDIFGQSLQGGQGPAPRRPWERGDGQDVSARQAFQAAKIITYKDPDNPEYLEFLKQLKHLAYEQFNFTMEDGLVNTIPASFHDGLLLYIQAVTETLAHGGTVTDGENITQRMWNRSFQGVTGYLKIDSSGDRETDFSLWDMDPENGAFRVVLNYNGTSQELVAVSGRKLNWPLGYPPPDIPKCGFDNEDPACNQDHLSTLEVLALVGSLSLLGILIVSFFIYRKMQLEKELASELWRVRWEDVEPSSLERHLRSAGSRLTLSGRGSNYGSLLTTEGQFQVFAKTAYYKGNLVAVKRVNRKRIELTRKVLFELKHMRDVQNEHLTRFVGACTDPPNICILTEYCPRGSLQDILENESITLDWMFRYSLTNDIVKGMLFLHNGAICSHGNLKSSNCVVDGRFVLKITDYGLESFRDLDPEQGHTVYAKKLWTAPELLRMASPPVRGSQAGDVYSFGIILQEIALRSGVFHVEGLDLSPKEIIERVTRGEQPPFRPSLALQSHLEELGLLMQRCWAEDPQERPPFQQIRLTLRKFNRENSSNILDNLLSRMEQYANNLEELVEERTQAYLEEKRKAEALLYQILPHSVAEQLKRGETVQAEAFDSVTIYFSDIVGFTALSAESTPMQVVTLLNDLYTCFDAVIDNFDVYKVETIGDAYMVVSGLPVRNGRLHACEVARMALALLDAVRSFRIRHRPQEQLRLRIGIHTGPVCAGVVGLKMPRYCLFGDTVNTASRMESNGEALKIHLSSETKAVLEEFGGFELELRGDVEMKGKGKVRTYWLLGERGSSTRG
CaV13 ICDI inh – Primary screen for inhibitors of IQ motif and Ca2+-dependent inactivation inhibitor domain binding in CACNA1D, Förster resonance energy transfer in living cells, …; inhibition, % at 12.3 µM; HEK cells, CFP/YFP FRET ICDI-IQ, plate reader, 10 min; percent FRET-ratio fall versus neutral wells; actives 0.098% (n = 340,000);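 active means mean replicate inhibition of at least 30% and at least 1% of replicates passing that level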
Large screens that a line does not name were inactive. Most compounds without a hit are left out; they make up all but 0.67% or so of the library.

Cc1ccc(Nc2c(-c3ccc(N4CCOCC4)cc3)nc3cnccn23)cc1	none
O=C(c1cnn2c(C(F)(F)F)cc(-c3cccs3)nc12)N1CCN(Cc2ccccc2)CC1	NPR2 activator 46, NPR1 activator 51
S=c1[nH]nc(-c2n[nH]c3c2CCC3)n1N=Cc1ccc(OCc2ccccc2)cc1	none (no result: Rin1 Abl inh, CaV13 ICDI inh)
O=C(N[C@H]1CCCCNC1=O)c1cc(COc2ccc(F)cc2F)on1	NPR1 activator 66
COC(=O)[C@]12C[C@H](CC(=O)NCc3ccc(C)o3)C(=O)N(Cc3ccc(Cl)cc3Cl)C1=C[C@H](COCc1ccccc1)O[C@@H]2C	none (no result: Rin1 Abl inh, CaV13 ICDI inh)
c1csc(-c2nc3nc4ccccc4nc3n2Cc2ccc3c(c2)OCO3)c1	NPR2 activator 37.8
CCN(C1CCCCC1)S(=O)(=O)c1ccc(OC)c(C)c1	none (no result: CaV13 ICDI inh)
CCCCn1cnc2c(=S)nc(N)[nH]c21	NPR2 activator 79.5, NPR1 activator 79.1
CCCCCSc1nc(N2CCOCC2)c2c(c1C#N)CC(C)(C)OC2	NPR2 activator 47.4, NPR1 activator 43.7
Cc1oc(C(C)(C)C)cc1-c1cc(NC(=O)c2ccc([N+](=O)[O-])cc2)n[nH]1	NPR2 activator 56.6, NPR1 activator 43.5
Cc1ccc2nc3n(c(=O)c2c1)-c1cc2ccccc2cc1C(=O)NC3Cc1ccc(O)cc1 (stereo not drawn)	none
O=C(c1ccco1)N1CCN(Cc2cc(=O)c(OCc3cccc(Cl)c3)co2)CC1	none
Cc1ccc(-c2cc(C(=O)OC3CCOC3=O)c3ccccc3n2)c(C)c1 (stereo not drawn)	none
COc1ccc(NC(=O)N2CCC(C(=O)c3ccc(F)cc3)CC2)cc1	none
CN1CCN(C(=O)c2cnn3c(C(F)(F)F)cc(-c4cccs4)nc23)CC1	none
CCN(CC)c1ccc2cc(C(N)=O)c(=O)oc2c1	CaV13 ICDI inh 33
Cc1cccn2c(=O)c3cc(C(=O)NC(C)c4ccccc4)c(=N)n(CCCn4ccnc4)c3nc12 (stereo not drawn)	CaV13 ICDI inh 75.3
O=C(O)C1Nc2ccc(Br)cc2C2C=CCC12 (stereo not drawn)	Rin1 Abl inh 6.2 (no result: NPR2 activator, NPR1 activator, CaV13 ICDI inh)
COC(=O)CSc1nn(-c2ccc(F)cc2)c(=S)s1	NPR1 activator 40
CCCSc1nc(C)cc(=O)[nH]1	none
COC(=O)c1ccc(Cc2ccc(C(=O)OC)o2)o1	none
O=C1NC(Cc2ccc(O)cc2)c2nc3cc(F)c(F)cc3c(=O)n2-c2cc3ccccc3cc21 (stereo not drawn)	NPR2 activator 38
C=CCN=C1NC(c2cccc(F)c2)C(C(=O)OC)=C(C)N1Cc1cccc(C(F)(F)F)c1 (stereo not drawn)	none (no result: Rin1 Abl inh)
CC(C)C[C@@H]1COc2cc(Br)ccc2S(=O)(=O)N1Cc1cn(Cc2ccc(C(F)(F)F)cc2)nn1	none (no result: Rin1 Abl inh, CaV13 ICDI inh)
Cn1c(=O)cc(OCCCC(=O)Nc2cc(-c3ccncc3)ccn2)c2ccccc21	none (no result: Rin1 Abl inh, CaV13 ICDI inh)
Cc1ccc(C2=CCN(C)C(=O)N2c2ccc(Br)cc2)cc1	none (no result: Rin1 Abl inh, CaV13 ICDI inh)
NC(=O)c1cc2ccc(O)cc2oc1=NCc1ccccc1	CaV13 ICDI inh 33
CC(Oc1cccc(Cl)c1)C(=O)NNC(=O)c1cccnc1 (stereo not drawn)	none
O=[N+]([O-])c1nn(-c2ccc(Cl)cc2)n(O)c1=NCc1ccccc1Cl	NPR1 activator 42.6
Nc1nc2c(ncn2[C@@H]2O[C@H](C(=O)NCCCN3CCCC3=O)[C@@H](O)[C@H]2O)c(=O)[nH]1	NPR2 activator 45.3, NPR1 activator 48.9 (no result: Rin1 Abl inh)
COCCn1c(SCC(N)=O)nnc1-c1c[nH]c2ccccc12	none
CCOC(=O)CC[C@@]1(C(=O)OCC)C[C@@H](CC(=O)NCCc2ccccc2OC)C(=O)N2CCCC=C21	none (no result: Rin1 Abl inh, CaV13 ICDI inh)
C#CCN1CC(N(C)CCOC(=O)c2ccc([N+](=O)[O-])cc2)CS1(=O)=O (stereo not drawn)	none (no result: Rin1 Abl inh, CaV13 ICDI inh)
O=C(c1cnn2c(C(F)(F)F)cc(-c3ccc4c(c3)OCO4)nc12)N1CCCCC1	NPR2 activator 49, NPR1 activator 44
COC(=O)c1ccc2nc(-c3ccc(C)cc3)c(Cc3ccc(C)cc3)n2c1	NPR2 activator 50 (no result: Rin1 Abl inh)
COc1ccc(-c2nnc(SCC(=O)Nc3ccc(S(=O)(=O)Nc4nccs4)cc3)n2-c2ccc(OC)cc2)cc1	none (no result: Rin1 Abl inh, CaV13 ICDI inh)
COC(=O)C1=C[C@@H](C(=O)OC)[C@@H]2C3=C(C(=O)[C@@]2(C)NC(=O)c2ccccc2)[C@H](c2ccccc2)[C@@H]2C(=O)NC(=O)[C@@H]2[C@@H]3C1	none
COc1ccc(CNC(=O)CCNS(=O)(=O)c2ccc3[nH]c(=O)oc3c2)cc1	none (no result: Rin1 Abl inh, CaV13 ICDI inh)
Cc1ccc(NC(=O)c2cc(S(=O)(=O)N(C)C)ccc2N2CCCC2)cc1S(=O)(=O)N(C)C	NPR2 activator 38
CCn1cnc2c1c(=O)n(Cc1cccc([N+](=O)[O-])c1)c(=O)n2Cc1ccccc1	NPR2 activator 40.9
COc1cc(C(=O)NCCC(c2ccccc2)c2ccccc2)cc(OC)c1OC	NPR2 activator 118.4
CC(C)(C)c1csc(N/N=C/c2ccc(O)cc2)n1	CaV13 ICDI inh 64.3
O=C1C=CC(=O)c2c(O)c(CO)c(CO)c(O)c21	Rin1 Abl inh 19.7
Nc1ncc(-c2ccccc2)c(-c2ccc(O)cc2O)n1	NPR1 activator 46.1
CN=c1scc(C)n1/N=C/c1cc(Br)c(O)c(OC)c1	none
COc1ccc(Nc2c(-c3ccc(C)cc3)nc3cnccn23)cc1	NPR2 activator 47.9, NPR1 activator 46.1
Cc1nn(-c2ccccc2)c(C)c1/C=N\NC(=O)CSc1nc2ccccc2n1Cc1ccc(Cl)cc1	none (no result: Rin1 Abl inh, CaV13 ICDI inh)
CC1=C(C(=O)N2CCOCC2)C(c2ccc(O)cc2)NC(=S)N1 (stereo not drawn)	NPR2 activator 40.9
Cc1n[nH]c(=S)c2nn(-c3cccc(Cl)c3)c(C)c12	none (no result: Rin1 Abl inh)
CC1=C(C(=O)N2CCOCC2)C(c2cccc3ccccc23)NC(=S)N1 (stereo not drawn)	none
Cc1ccccc1NC(=S)NCc1ccc2c(c1)cc(C)n2C	none
CCOC(=O)C1(Cc2ccccc2)CCN(Cc2cccc(C#N)c2)CC1	none (no result: Rin1 Abl inh, CaV13 ICDI inh)
Cn1cccc1C(=O)N1CCN(S(=O)(=O)c2cccc3ccccc23)CC1	none (no result: Rin1 Abl inh, CaV13 ICDI inh)
CN1CCCC(n2nc(Cc3ccc(Cl)cc3)c3ccccc3c2=O)CC1 (stereo not drawn)	NPR2 activator 118
CCOC(=O)Cn1nc(Cc2ccccc2)c2ccccc2c1=O	none
O=c1cc(-c2ccc(O)c(O)c2)oc2cc(O[C@@H]3O[C@H](CO)[C@@H](O)[C@H](O)[C@H]3O)cc(O)c12	Rin1 Abl inh 24.0 (no result: NPR2 activator, NPR1 activator, CaV13 ICDI inh)
CC1(Cc2ccc(C(F)(F)F)nc2)C(=O)Nc2cc(-c3ccccc3Cl)ccc21 (stereo not drawn)	NPR1 activator 42.3
CC1CCN(S(=O)(=O)N2CCC(C(=O)NC3CCCC3)CC2)CC1	CaV13 ICDI inh 76
Cc1c(Nc2c3ccccc3nc3ccccc23)c(=O)n(-c2ccccc2)n1C	CaV13 ICDI inh 165
